Screening results (PubChem)
Rows were chosen to be rich in hits. Some 5.1% of all compounds tested hit in one or more screens of this group.
TMEM16A inh: inhibitors of mouse TMEM16A calcium-activated chloride channel; Q8BHY3; HEK293 TMEM16A/YFP iodide influx fluorescence, ionomycin; normalized B-score (activity score, 25-100; higher = stronger inhibition) at 10 µM; actives 1.2% (n = 310,000);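 active = ratio plate-corrected score three or more library SD toward inhibition, starting fluorescence score within five deviations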;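 note: score derived from kinetic fluorescence span divided by baseline fluorescence per well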
NR3A LBD binder: modulates the human NR3A ligand-binding domain. NR3A LBD differential scanning fluorimetry, Tm shift; 0% = protein alone, 100% = glycine-bound protein. AID 1259313. actives 2.5% (n = 340,000). Tm shift relative to glycine control, % at 25 µM;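 active = melting temperature shift of at least 10% of the positive control shift, at one fixed dose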
MPTP block: inhibitors of mitochondrial permeability transition pore. isolated mouse mitochondria, Ca2+ swelling absorbance, 30 min. AID 602449. actives 1.4% (n = 360,000). inhibition, % at 10 µM;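 active = inhibition of 50% or more, scaled per plate between neutral and stimulator controls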
ANO1 activ: mouse TMEM16A channel activation, primary screen. HEK293 TMEM16A/YFP-H148Q/I152L, iodide quench fluorescence; active compounds read low. B-score at 10 µM. Q8BHY3. AID 623877. actives 0.3% (n = 340,000);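 active = fluorescence-ratio B-score plate-corrected deviation score at least 3 library SD below zero, with starting fluorescence score within 5 deviations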;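 note: channel opened by trigger with iodide after compound preincubation; score built on the fluorescence ratio of max minus min over baseline; more negative score means more quench and so TMEM16A activation or potentiation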
CRFBP-R2 block: CRF-BP/CRF-R2 complex antagonism; HEK293 CRF-R2/CRF-BP, CRF-induced calcium fluorescence; inhibition, % at 11.8 µM; actives 0.59% (n = 350,000);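 active = inhibition of the ligand-induced calcium signal above about 50% at the single tested concentration, limit read from the data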
CRFR2-BP ag: agonists of human CRF-binding protein/CRF-R2 receptor complex. actives 0.46% (n = 350,000). HEK293 CRF-R2/CRF-BP, calcium dye fluorescence (FLIPR); percent of saturating CRF peptide response. activation, % at 13.2 µM;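 active = activation of at least 50%, plus an integration ratio under a set limit after plate pattern correction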
Hits are given with their value; - = inactive; . = no result shown.

SMILES	TMEM16A inh	NR3A LBD binder	MPTP block	ANO1 activ	CRFBP-R2 block	CRFR2-BP ag
Cc1nnc(NC(=O)c2ccc(C)c(S(=O)(=O)N3CCOCC3)c2)s1	-	-	-	-	-	-
CSCC[C@H](NC(=O)OC(C)(C)C)C(=O)N1CCC(C(=O)N[C@@H](C)C(=O)O)CC1	-	-	-	-	-	-
COc1cccc(C(=O)Nc2nc(-c3ccc4c(c3)OCO4)cs2)c1	-	25.3	-	-	-	-
COc1ccc(OC)c(NC(=O)c2cc(-c3cc(C)cc(C)c3O)n[nH]2)c1	-	20	-	-	-	-
COCCOC(=O)C1=C(C)N(Cc2ccccc2)C(=O)NC1c1ccc(OC)cc1 (configuration not stated)	100	-	-	-	-	-
COc1ccc(NS(=O)(=O)c2cccc(NC(=O)NC3CCCCC3)c2)cc1	25	-	-	-	-	-
CCCCCCCCCCCCCCCC[n+]1ccc(/C=N/O)cc1	-	25	-	-	-	-
O=C(NC1CCCCC1)C(c1ccncc1)N(C(=O)c1ccco1)c1ccc(F)cc1 (configuration not stated)	-	-	-	-	-	-
Cc1ccc(SC(C)C(=O)N2CCCC2)cc1 (configuration not stated)	-	12	-	-	-	-
O=C(O)c1ccc(C=NN=C2c3ccccc3-c3ccccc32)cc1	.	28.4	-	-4.82	-	-
CN1CCC(CC(C(=O)N2CCCC2)(c2ccccc2)c2ccccc2)C1 (configuration not stated)	.	-	-	-	-	-
C=CCNC(=O)N1CCc2[nH]c3ccc(F)cc3c2C1	-	-	-	-	-	-
O=C(CCCN=C1NS(=O)(=O)c2ccccc21)OCC(=O)c1ccccc1	-	-	-	-	-	-
Cc1ccc(C(=O)CSc2nc3ccccc3o2)cc1	-	17.0	-	-	-	-
CC(=O)Oc1ccc(C(=O)Cc2ccc3ccccc3n2)c(O)c1C	-	12	-	-	-	-
CCN(CC)C(=O)CC(c1ccc(OC)cc1)c1c(O)cc(OC)cc1OC (configuration not stated)	-	-	-	-9.92	-	-
COc1ccc(/C=C/C(=O)Nc2cccc(F)c2)cc1S(=O)(=O)N1CCOCC1	-	10.1	-	-	-	-
O=C(CCC(=O)OCC(=O)c1ccc(C(F)(F)F)cc1)OCC(=O)c1ccc(C(F)(F)F)cc1	-	-	-	-	-	-
COc1cccc(Nc2ccc(Nc3cccc(OC)c3)nn2)c1	-	33	-	-	-	-
Cc1cnc(C(=O)Nc2ccc(OC(F)(F)F)cc2)cn1	-	-	-	-	-	-
COc1cc2c(=O)n(Cc3ccco3)c(=O)n(CC(=O)c3ccc(Br)cc3)c2cc1OC	-	14	-	-	-	-
CN(C)CC[n+]1ccc(C(=O)c2ccccc2)cc1	-	-	-	-	-	-
Cc1ccc2[nH]c(-c3cccc(F)c3)cc(=O)c2c1	-	-	-	-	-	-
COC(=O)C(Oc1ccc2c(-c3ccc(OC)cc3)cc(=O)oc2c1)c1ccccc1 (configuration not stated)	-	-	-	-	-	-
CCC(CC)c1nnc(NC(=O)CN2C(=O)NC3(CCCC3)C2=O)s1	-	-	-	-	-	-
SMILES	TMEM16A inh	NR3A LBD binder	MPTP block	ANO1 activ	CRFBP-R2 block	CRFR2-BP ag
CN=C1SC(CC(=O)Nc2ccccc2F)C(=O)N1C (configuration not stated)	-	-	-	-	-	-
O=S(=O)(Nc1ccc(-c2nnc(SCc3ccc(Cl)cc3)o2)cc1)c1ccccc1	-	14	-	-	-	-
O=c1cc(O)cc2n1CCC2	.	.	-	.	.	.
Cc1cccc(N2C(=O)C3C4CC(=O)C(c5ccccc54)C3C2=O)c1C (configuration not stated)	-	10.7	-	-	-	-
CCCCC(=O)NNC(=S)NC(=O)c1ccc(C)cc1	-	-	-	-	-	135
N=C1S/C(=C\c2ccc(O)cc2)C(=O)N1c1ccc(F)cc1	-	21.6	-	-	-	-
O=C(Nc1ccc2c(c1)OCCO2)c1cccs1	-	20	-	-	-	-
COc1ccc(CNC(=S)Nc2ccc(-c3ccccc3)cc2)cc1	-	-	-	-	-	-
COc1ccc(CC(=O)Nc2ccc(S(=O)(=O)N3CCOCC3)cc2)cc1	.	-	-	-	-	-
CCN(c1cccc(C)c1)S(=O)(=O)c1ccc2c(c1)CCN2C(C)=O	-	-	-	-	-	-
NC(=O)c1ccccc1NC(=O)COc1ccc2c(c1)OCO2	-	-	-	-	-	-
COc1cc(/C=C2\C(=N)N3N=CSC3=NC2=O)cc(Br)c1OC(=O)c1ccco1	-	-	-	-8.87	-	-
COc1cc(CNC(=O)c2cc(-c3ccc(OC)cc3C)n[nH]2)cc(OC)c1	.	.	-	.	.	.
Cc1cccc(NC(=O)C2=C(O)c3ccccc3N(C)S2(=O)=O)c1	-	-	-	-	-	-
C#CCOCCOCCOCCNc1nc(N2CCN(C(=O)CCCCCCCCCCNC(=O)[C@H]([C@@H](C)CC)n3cc(CCCCN=C(N)N)nn3)CC2)nc(N2CCN(C(=O)CCCCCCCCCCNC(=O)[C@H](CCCN=C(N)N)n3cc(C[C@@H](C)CC)nn3)CC2)n1	25	.	.	.	.	.
CCN(CC)C(=O)C1=C(C)N(CCCOC)C(=O)C(CC(=O)NC2CCCC2)C1 (configuration not stated)	.	.	-	.	-	-
COc1cc(C(=O)N(C)CCOc2ccccc2)ccc1OCC(=O)Nc1cccc(C(F)(F)F)c1	100	-	-	-	-	-
O=C(N/C(=C\c1ccccc1)C(=O)N1CCCCC1)c1ccco1	-	-	-	-	-	-
Cc1ccccc1C(=O)O[C@H]1[C@H](Cc2ccccc2)NS(=O)(=O)[C@H]2CC3C=C[C@]12O3	.	-	-	-	-	-
Cc1nn(-c2nc3ccccc3s2)c(N)c1Sc1ccc(F)cc1	-	15.0	-	-	-	-
Cc1ccnc(N2C(=O)c3ccccc3C2Nc2ccccc2Cl)c1 (configuration not stated)	-	-	-	-	-	-
Nc1nc(Oc2ccc(F)cc2)c(Br)c(=O)[nH]1	-	-	-	-	-	-
COc1ccc(NC(=S)Nc2ccc(S(=O)(=O)N3CCCCC3)cc2)cc1	.	.	-	.	-	-
COc1ccc(CNc2oc(COc3ccccc3)nc2C#N)cc1	-	-	-	-	52	-
COc1cc(/C=C(/C#N)c2nc3ccccc3[nH]2)ccc1OC(=O)c1ccco1	-	-	-	-4.8	-	-
CCN(CC)c1ccc(NC(=O)/C=C\c2ccccc2Cl)cc1	-	26	-	-	-	-
